Data as given in the supplement of paper PMC12636033.
± gives the standard deviation of the averaged measurements. Over roughly 33,000 sequences, “E-score (rank enrichment, -0.5 to 0.5)” has its median near -0.0075; the highest 2% begin near 0.23. The sample as a whole holds a higher share of the highest values than the screen did.

What follows are sequences tested on WT Max(13-93) synthetic (M65Nle) (assay: PBM 8-mer E-score (E-score (rank enrichment, -0.5 to 0.5)); higher = stronger preferential binding).
Description: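 Protein binding microarray (universal PBM chip covering all 10-mers in fixed probe flanks) with chemically synthesized human Max(13-93) bHLH-LZ analogs (not full-length Max) bearing noncanonical residues (hArg, Tha, Aib, Nle at 65) and aromatic Cys staples. Read-out per 8-mer (and its reverse complement): E-score (rank-based enrichment, -0.5 to 0.5) and Z-score of median probe intensity.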

Sequence	PBM 8-mer E-score
ATGTGTCA	0.175 ± 0.069
CAATGACA	0.184 ± 0.075
CTTACAAC	-0.0407 ± 0.16
AACCACAG	-0.196 ± 0.12
GTAAAATA	0.0829 ± 0.0054
CTCGAAAG	-0.184 ± 0.043
AGGGACAA	-0.0703 ± 0.11
AATAATCA	0.125 ± 0.0096
TAAATACA	0.248 ± 0.0097
GATGACAA	0.147 ± 0.014
CCTACTGA	0.0748 ± 0.039
GACATTAC	0.0651 ± 0.0097
GATAATCA	0.253 ± 0.14
CCATGCGA	0.087 ± 0.11
CTGCATAA	0.0963 ± 0.024
AACATGCA	0.202 ± 0.039
AGCAAACC	0.102 ± 0.14
GTATCATA	0.248 ± 0.1
CCATGTAA	0.0612 ± 0.026
CGCCTTAG	-0.0361 ± 0.042
AGGGCTAT	-0.0385 ± 0.038
AAAAGTAA	0.157 ± 0.0098
TATCAACA	0.192 ± 0.053
AATCGGAG	-0.0774 ± 0.087
ATGTGATA	0.259 ± 0.018

Sequence	PBM 8-mer E-score
TATGATCA	0.0122 ± 0.2
CTATATCC	0.135 ± 0.012
CAAAATAC	0.189 ± 0.047
AAAACGGC	0.251 ± 0.16
CATGCAGG	0.0755 ± 0.026
CCCAATGA	0.0385 ± 0.031
CATGCTTA	0.246 ± 0.045
AACTATAA	0.269 ± 0.028
CCATGCGC	0.153 ± 0.069
CACCTAAC	-0.189 ± 0.12
GTATCGAA	-0.0312 ± 0.052
ATGCATTA	0.265 ± 0.055
GACCAGCC	-0.205 ± 0.093
ACACGCGC	0.259 ± 0.026
ACATATAT	0.244 ± 0.04
GCGTGATA	0.157 ± 0.0055
CCATGTAC	0.0683 ± 0.0021
GCTTTTAA	-0.0112 ± 0.043
ACAACCCT	-0.0273 ± 0.068
AAGCTCCC	-0.171 ± 0.036
TGGACGAA	0.138 ± 0.011
AGGAGGTA	-0.168 ± 0.047
CGCACTGA	-0.179 ± 0.032
CCGCATGC	0.2 ± 0.02
AATATAGA	0.277 ± 0.044

Sequence	PBM 8-mer E-score
CTAACCAC	0.139 ± 0.0048
GTGCACAA	-0.0677 ± 0.047
AGGGAGTC	-0.0877 ± 0.012
TATTGGCA	0.243 ± 0.034
GATTCCAC	-0.0239 ± 0.16
AAGGTGAC	-0.1212 ± 0.00044
CAGTGCGA	-0.0198 ± 0.16
ATATTATG	0.242 ± 0.0093
CAGAGAAC	-0.0299 ± 0.06
ACGCGTGA	0.219 ± 0.081
CCGTGCCC	-0.132 ± 0.18
AACCATTA	0.318 ± 0.052
ATTAAACC	0.0834 ± 0.057
AATGCATA	0.206 ± 0.12
TCATGCAA	0.174 ± 0.02
ACATACGA	0.237 ± 0.015
TACGTGGA	0.109 ± 0.08
ATTACATG	0.223 ± 0.061
AGCAGAAG	-0.0139 ± 0.09
ATGTATGC	0.166 ± 0.0091
AATGAACG	0.163 ± 0.04
CATGCTGA	0.169 ± 0.029
ATGTGCAG	0.0828 ± 0.0059
AAAAGTAT	0.237 ± 0.021
CAAGTAAC	0.0157 ± 0.17

Sequence	PBM 8-mer E-score
CCTACTAA	-0.0419 ± 0.0019
GGTTTGTA	-0.0081 ± 0.036
CCACGTTA	0.3 ± 0.019
TACACATA	0.213 ± 0.083
AATGACAC	0.239 ± 0.013
AATATTAG	0.152 ± 0.15
TCGGGCCA	-0.185 ± 0.0072
CCATTACA	0.165 ± 0.0069
GTGAATCA	-0.115 ± 0.022
AACGTGAA	-0.0163 ± 0.062
ACAGCATA	0.00665 ± 0.081
CTGCGCAC	0.0305 ± 0.029
TACGTAAA	0.233 ± 0.068
ATCACGCG	0.262 ± 0.0089
GCGTTATA	0.108 ± 0.025
AATAAACC	0.197 ± 0.028
AAAACACA	0.128 ± 0.02
CGATATAA	0.281 ± 0.046
CATGTTGC	0.12965 ± 2.8e-05
AGTACACG	0.233 ± 0.032
TGTTTAAA	0.252 ± 0.09
GATGTTTA	0.0913 ± 0.016
ACTCGTTA	-0.0291 ± 0.015
CAACGTGG	0.172 ± 0.03
CTCGCGGC	-0.138 ± 0.055

Sequence	PBM 8-mer E-score
ATACGCAA	0.241 ± 0.0012
ATATAGTG	0.2556 ± 0.0011
CATGTAGA	0.193 ± 0.018
CATTAGAA	0.0359 ± 0.086
GGTATCTA	0.0126 ± 0.011
GTGTCATA	0.291 ± 0.0065
CCGTTCAC	-0.15 ± 0.0062
CCAGCCGA	-0.272 ± 0.029
GCTTTTCA	0.0385 ± 0.086
CTCCCATA	-0.0036 ± 0.067
CCCCTTAG	-0.25 ± 0.047
TCATATAA	0.15 ± 0.064
TAGTAGGA	-0.0355 ± 0.069
GCATGTCA	0.208 ± 0.011
ACGTATTA	0.165 ± 0.11
ACACGTAT	0.192 ± 0.027
AAGATGAA	0.0673 ± 0.0063
ACCATATC	0.0455 ± 0.019
ACGGTCCA	-0.222 ± 0.021
GGGCCATA	0.00373 ± 0.018
TCGGGAGA	-0.0551 ± 0.06
AGACACCC	-0.159 ± 0.022
CACGTTCA	0.163 ± 0.018
ATCGGCCA	-0.199 ± 0.054
CACGCGCC	0.238 ± 0.013

Sequence	PBM 8-mer E-score
GATAAAAC	0.141 ± 0.1
ACGTGCCC	0.247 ± 0.032
ATGACACA	0.236 ± 0.042
TAACTATA	0.259 ± 0.13
ACATAATC	0.111 ± 0.029
GTCGCCGA	-0.0844 ± 0.015
CCCAGTTA	-0.0517 ± 0.012
AGACTTAC	0.0412 ± 0.036
AATTAAGA	0.241 ± 0.057
GTGGAGTA	-0.0124 ± 0.029
CATCTCAA	0.104 ± 0.017
ATATTACA	0.197 ± 0.017
AATTATAA	0.214 ± 0.072
ACAATTCA	0.0972 ± 0.033
GCGGTACC	-0.176 ± 0.019
CGGACCTA	-0.0947 ± 0.063
CTGATGTA	0.0268 ± 0.064
AATGTGAA	0.181 ± 0.089
AGCCGGAC	-0.207 ± 0.036
CCTAGTCA	-0.0758 ± 0.01
TGTTTTAA	0.115 ± 0.0028
GCACGTAC	0.0338 ± 0.094
CCGGTCCA	-0.194 ± 0.12
ATCCCTAC	0.0174 ± 0.027
ATACATTG	0.168 ± 0.05

Sequence	PBM 8-mer E-score
CCGTACCA	-0.129 ± 0.033
CCTAAGCG	-0.0916 ± 0.0045
GTGATGTA	0.239 ± 0.0057
TAACATAA	0.244 ± 0.0065
CCGTGGGC	-0.129 ± 0.18
ATCTGATC	-0.138 ± 0.17
ATGGGCTA	0.0445 ± 0.068
GATATACA	0.08271 ± 0.00014
AATGTATA	0.211 ± 0.048
CGAGATGA	-0.159 ± 0.091
CCGTTTCG	-0.0232 ± 0.051
ACCTAGCT	-0.036 ± 0.038
ACGTGGGA	0.302 ± 0.039
ATGACAAG	0.119 ± 0.12
AATCACGC	0.188 ± 0.042
CGCATTAA	-0.00629 ± 0.02
TGCACACA	0.0593 ± 0.099
GAACATAA	0.16 ± 0.059
ATAATTAT	0.239 ± 0.0049
GCAACCAA	0.00549 ± 0.078
AATCATGT	0.235 ± 0.066
ATGTTTAC	0.243 ± 0.0084
